Assay results: PubChem BioAssay (NCI)
About 83,000 compounds went through this panel and 20% of them were active in at least one assay; those are over-represented in the sample as a whole.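 Method: cells in 96-well plates; compound added at one concentration; 48 h incubation; percent growth measured; values under 10 scored active.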 Unmarked numbers belong to inactive results. Activity calls are given as the source filed them.

system: SK-MEL-5 melanoma; assay: NCI-60 one-dose screen, 48 h (100 = growth as untreated, 0 = no growth, -100 = all killed); details: 10 µM
Experimental: Growth inhibition of the SK-MEL-5 human tumor cell line is measured as a screen for anti-cancer activity. Cells are grown in 96 well plates and exposed to the test compound for 48 hours. Compounds are tested at a single concentration, which is 10^-5 M for most compounds. The reported endpoint is percent growth (GI% or GIPRCNT), where numbers from 0 - 100% represent growth inhibition, and numbers from -100% - 0 represent cell death. For example, a value of 40 represents 60% growth inhibition. A value of 0 means no net growth occurred over the course of the experiment. A value of -40 indicates 40% of cells at the beginning of the experiment died by the end of the experiment. A value of -100 means all cells are dead at the end of the experiment.
NCI-60 Human Tumor Cell Lines Screen was performed using the standard one-dose NCI protocol, which is described in more detail at https://dtp.cancer.gov/discovery_development/nci-60/default.htm.
Compounds with GIPRCNT values below 10 were considered active. Activity score was based on GIPRCNT using the following formula: […]
Score is 0 for GIPRCNT values of 100 or above, 50 for GIPRCNT values of 0, and 100 for GIPRCNT values of -100.

SMILES | growth
Cc1ccc(-c2nc(Nc3ccc(C)c(S(N)(=O)=O)c3)c3ccccc3n2)cc1 | 86.7%
O=S(=O)(c1ccc(Cl)cc1)c1nc(-c2ccccc2)oc1S(=O)(=O)c1ccc(Cl)cc1 | 91.9%
C/C(=N\N=C\c1ccc(N(C)C)cc1)c1ccc2c(c1)Nc1ccccc1S2 | 36.1%
CN(C)c1ccc(/C=C/C(=O)c2ccc(NC(=O)CN3C(=O)NC(C)(c4ccccc4)C3=O)cc2)cc1 (stereo not given) | 23.2%
COc1cc2oc(-c3cccc(C(=O)Nc4ccc(Cl)cc4)c3)cc(=O)c2c(OCCNC(=O)CNC(=O)OC(C)(C)C)c1OC | 31.2%
CC1(C)CC[C@]23CC[C@]4(C)[C@H](CC[C@@H]5[C@@]6(C)CC[C@H](N)C(C)(C)[C@@H]6CC[C@]54C)[C@H]2[C@H]1OC3=O | -100% (active)
Cn1cc(-c2cc(N)n3nc(-c4c[nH]c5ccc(Br)cc45)cc3n2)c2cccnc21 | -98.3% (active)
O=C(c1ccc(Cl)cc1)C1[C@H](c2ccc(Br)cc2)[C@@H](c2ccccc2)NC12C(=O)Nc1ccc(Br)cc12 (stereo not given in full) | -60.3% (active)
O=C(NCCCCCCCCCC[P+](c1ccccc1)(c1ccccc1)c1ccccc1)c1ccc(-n2nc(-c3ccccc3O)nc2-c2ccccc2O)cc1 | -100% (active)
CO[C@H]1CSS[C@@H]1Cn1nc(-c2ccc(Oc3ccccc3)cc2)c2c(N)ncnc21 | -4.24% (active)
COc1ccc(N(C)c2cc(C#N)nc3ccccc23)cc1/C=C/C(=O)NO | -67.5% (active)
CC1(c2ccccc2)NC(=O)N(CC(=O)Nc2ccc(C(=O)/C=C/c3ccccc3)cc2)C1=O (stereo not given) | 20.4%
COc1csc(/C=N/NC(=O)c2[nH]c3ccc(Br)cc3c2-c2ccccc2)c1 | -37.2% (active)
CS(=O)(=O)Nc1ccc(-c2ccc3c(c2)ncn3-c2ccc(NC(=O)Nc3ccc(Br)cc3)cc2)cc1 | -86.2% (active)
Cc1noc2c(Cc3ccc([N+](=O)[O-])cc3)nn(CC(=O)N/N=C/c3ccc(Br)cc3)c(=O)c12 | 92%
CCC(C)S(=O)(=O)c1oc(-c2ccc(C)cc2)nc1S(=O)(=O)c1ccccc1 (stereo not given) | -86.5% (active)
C=C1CCC2C3(C)COC(c4cccc(F)c4)OC3CCC2(C)C1CC(O)C1=CCOC1=O (stereo not given) | 60.1%
O=c1c2ccccc2nc(COc2ccccc2)n1/N=C/c1ccc(N2CCOCC2)cc1 | 82%
O=C(c1ccc(O)cc1)C1[C@H](c2ccc(Br)cc2)[C@@H](c2ccccc2)NC12C(=O)Nc1ccccc12 (stereo not given in full) | 30.1%
O=C(Nc1ccc(OCc2ccccc2)cc1)Nc1ccc(Cl)c(C(F)(F)F)c1 | -96.6% (active)

SMILES | growth
COc1ccc(C(=O)Nc2ccc(-c3ccc4c(c3)NC(=O)/C4=C\c3ccc[nH]3)cc2)cc1 | 49.1%
CC1(C)CC[C@]2(C(=O)NCCCNCCCCNCCCN)CC[C@]3(C)C(=CC[C@@H]4[C@@]5(C)Cc6c([nH]c7ccccc67)C(C)(C)[C@@H]5CC[C@]43C)[C@H]2C1 | 81.5%
Cc1ccc(NC(=O)c2ccc(-n3c(=O)[nH]c4ccccc4c3=O)cc2)cc1 | 90.9%
Brc1ccc(/C=C/c2n(Cc3ccc4ccccc4c3)c3ccccc3[n+]2Cc2ccc3ccccc3c2)cc1 | -99.2% (active)
Cc1ccc(CNC(=O)Cc2ccc3c(c2)CN(C2CCC(=O)NC2=O)C3=O)cc1 (stereo not given) | -70.5% (active)
Nc1nc(Nc2ccccc2)nn1Cc1c(Cl)cccc1Cl | 23.5%
O=C(COc1ccc(NC(=O)Nc2ccc(Cl)cc2)cc1)N=Nc1c(O)[nH]c2ccc([N+](=O)[O-])cc12 | 63.1%
O=C(O)CCCCCCCCCCN1C(=O)/C(=C/c2cnc(-c3ccccc3)s2)SC1=S | 93.1%
Cc1ccc2nc3c(nc2c1)c1cc(I)ccc1n3CCN(C)C | 48.1%
C=C1CCC2C3(C)COC(c4ccccc4F)OC3CCC2(C)C1C/C=C1/C(=O)OCC1O (stereo not given) | -91.1% (active)
c1ccc(C(=C(c2ccc(OCCN3CCCCC3)cc2)c2ccc(OCCN3CCCCC3)cc2)C2CCCC2)cc1 | -100% (active)
Cc1ccc(F)cc1N/C=c1\s/c(=C(\C#N)C(=O)Nc2ccccc2)n(-c2ccccc2)c1=O | 71.8%
Cc1nn(-c2ccccc2)c2ncn(CC(=O)N/N=C/c3c[nH]c4ccccc34)c(=O)c12 | 85.5%
O=C(c1ccc(Cl)cc1)C1[C@H](c2ccccc2Br)[C@@H](c2ccccc2)NC12C(=O)Nc1ccccc12 (stereo not given in full) | -15.9% (active)
Cc1ccc(/C(N)=N/c2sc(-c3ccccc3)nc2-c2ccccc2)cc1 | 89.2%
O=S(=O)(Nc1ncccn1)c1ccc(-n2c(-c3ccc(Br)cc3)nc(-c3ccccc3)c2-c2ccccc2)cc1 | 25.3%
CCOC(=O)CNC(=O)CN(Cc1ccccc1)C(=O)[C@@]1(C)CCC[C@]2(C)[C@H]3CC4C(C(C)C)=C[C@]3(CC[C@H]21)[C@@H]1C(=O)CCC(=O)[C@H]41 | 68.6%
CN(C)c1nc(NCCNS(=O)(=O)c2ccc(C(=O)/C=C/c3ccccc3)cc2)nc(Nc2ccc(F)cc2)n1 | 30.2%
COc1ccc(-c2nc(Nc3ccccc3S(N)(=O)=O)c3ccccc3n2)cc1 | 61.3%
Cc1ccc(CSc2nc(Cl)c(C#N)c(-c3ccc(F)cc3)n2)cc1 | 77.6%
